Screens (PubChem)
The entries come from a sample that favours hits as a whole.
Giardia FBPA inh = blocks Giardia fructose-bisphosphate aldolase activity. A8B2U2. purified Giardia FBPA. Potency, µM (doses to about 59.6 µM), for inactives: top-dose activity, negative = inhibition, hits mostly inhibitors. 290,000 tested, 0.71% active; note: potency is the fitted concentration of half-maximal effect; % is set by controls: 0 for no effect and ±100 for the full control effect; nearly all actives have a fitted effect of over 55% in size
Target sequence (A8B2U2 whole entry, looked up): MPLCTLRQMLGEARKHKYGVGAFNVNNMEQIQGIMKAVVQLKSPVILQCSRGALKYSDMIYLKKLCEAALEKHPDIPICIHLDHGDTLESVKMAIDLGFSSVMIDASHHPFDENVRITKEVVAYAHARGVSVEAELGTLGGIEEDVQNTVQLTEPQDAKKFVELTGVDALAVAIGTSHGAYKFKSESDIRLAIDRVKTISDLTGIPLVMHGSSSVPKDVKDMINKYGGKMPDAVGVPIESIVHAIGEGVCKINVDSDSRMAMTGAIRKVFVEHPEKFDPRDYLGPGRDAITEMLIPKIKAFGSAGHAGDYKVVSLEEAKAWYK
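40 nM FBPA preincubated 10 min at RT with compound (up to 57.5 uM final), then substrate plus GAPDH/TPI/NAD/arsenate coupling and diaphorase/resazurin added. Fluorescence read after 20 min at RT, 525/598 nm.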
LmPK inhibitor = LmPK (Leishmania mexicana) enzyme inhibition; Q27686; purified LmPK, Kinase-Glo ATP luminescence, 1 h; Potency, µM (top dose mostly 57.5 µM), inactives show at the top dose activity change, negative = inhibition, hits mostly inhibitors; 290,000 tested, 0.37% active; note: potency is the fitted concentration of half-maximal effect; % is set by controls: 0 for no effect and ±100 for the full control effect
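Pyruvate kinase activity monitored as ATP production (luciferase luminescence). Conditions: 0.1 nM enzyme, 0.5 mM PEP, 0.1 mM ADP, 1 h, RT; normalized against uninhibited and no-enzyme wells.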
CHX counter = affects cycloheximide protein synthesis inhibition readout, counter-screen. cell reporter, cycloheximide protein synthesis inhibition counterscreen. max response, %. 300,000 tested, 12% active; in the data active = max response mostly above about 13%, no sharp cut-off; inactive = mostly below about 14%; note: read at 38.3 µM for the half of the compounds with a filed dose; 0% is about no effect
Shiga inhibitor = Shiga toxin inhibition; Vero cells, Shiga toxin protein synthesis inhibition reporter; inhibition, % at 38.7 µM; 290,000 tested, 9.2% active; in the data active = inhibition mostly above about 28%, no sharp cut-off; inactive = mostly below about 43%; note: 0% is about no effect
RE007 growth inh = less growth of the S. pombe RE007 Vpr strain; S. pombe RE007 Vpr strain, BacTiter-Glo ATP luminescence, 24 h; Potency, µM (top dose mostly 92.2 µM), for the others: at the highest dose activity change, negative = less growth, hits mostly inhibitors; 360,000 tested, 0.21% active; active = well fitted falling curve with a large enough effect; inconclusive = small, poorly fitted or top-dose-only effect; inactive = no such curve, though single readings can be large or run the other way; note: potency is the fitted concentration of half-maximal effect; % is set by controls: 0 for no effect and ±100 for the full control effect; nearly all actives have a fitted effect of over 50% in size
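Fission yeast RE007 carrying one integrated HIV-1 vpr copy, seeded at OD 0.01 in PMG+AL medium with 23 nL pinned compound. Grown 24 h at 30 degrees; viability read by BacTiter-Glo luminescence after 5 min.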
Tb PYK inh = inhibitors of Trypanosoma brucei pyruvate kinase; TbPYK enzyme, Kinase-Glo Plus ATP luminescence, 45 min; Potency, µM (doses to about 76.8 µM), for the others: at the highest dose activity, negative = inhibition, usual class: inhibitors; 410,000 tested, 0.12% active; AID 624173; note: potency is the fitted concentration of half-maximal effect; % is set by controls: 0 for no effect and ±100 for the full control effect; nearly all actives have a fitted effect of over 50% in size
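T. brucei PYK with substrate was exposed to pin-transferred compounds across a concentration series, then started with 130 uM ADP (final). After 45 min at room temperature, Kinase-Glo Plus luminescence was read, normalized and curve-fitted.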
Active calls of the source: *; [ ] = dose if it differs, or a comment. Unless noted, calls come from the whole dose curve; as a rule, active = well fitted curve in the direction sought with a large enough effect; inconclusive = small, poorly fitted or top-dose-only effect, or another doubt; inactive = no such curve, though single readings can be large; an effect the other way counts as inactive or inconclusive.

What do the screens show for `C=CCN(CC=C)C(=O)c1c(OC)cccc1OC`?
Giardia FBPA inh: 4%; LmPK inhibitor: 1%; CHX counter: -3; Shiga inhibitor: -15; RE007 growth inh: -3%; Tb PYK inh: -2%

How did COc1ccc(/C=N/n2cc(-c3ccc(OC)cc3)nc2N)cc1 do in these assays?
Giardia FBPA inh: -1%; LmPK inhibitor: -1%; CHX counter: 10; Shiga inhibitor: 11; RE007 growth inh: -27%; Tb PYK inh: 3%

Results for CCC1CCCCN1C(=O)c1ccc(OC2CCN(C(=O)CCOC)CC2)cc1 (stereo not drawn) ?
LmPK inhibitor: -4%; CHX counter: 16*; Shiga inhibitor: 11; RE007 growth inh: -5%; Tb PYK inh: 1%

Results for COc1cc(/C=N/NC(=O)c2ccoc2C)ccc1O ?
Giardia FBPA inh: 0%; LmPK inhibitor: inconclusive; CHX counter: 37*; Shiga inhibitor: 59; RE007 growth inh: 14%; Tb PYK inh: -14%

Results for COc1ccc(NC(=O)CSc2ncc3c(n2)-c2ccccc2N(Cc2ccc(C)cc2)S3(=O)=O)cc1Cl ?
Tb PYK inh: 7%

Results for CC(=O)Oc1ccc(N2C(=O)C3C(C2=O)C(C(=O)c2ccc(Cl)cc2)N2CCCC32)cc1 (stereo not drawn) ?
Giardia FBPA inh: 17%; LmPK inhibitor: 1%; CHX counter: 29*; Shiga inhibitor: 6; RE007 growth inh: -18%; Tb PYK inh: -28%

What do the screens show for `COc1ccc(C(=O)CN2CCN(S(=O)(=O)c3ccc(C(C)C)cc3)CC2)cc1`?
Tb PYK inh: -1%

How did CN(Cc1ccccc1)c1ncnc2c1nnn2C do in these assays?
Tb PYK inh: 2%

What do the screens show for `CCCCS/C(N)=N/N=C/c1ccccc1O`?
Giardia FBPA inh: 2%; LmPK inhibitor: 0%; CHX counter: 32*; Shiga inhibitor: 54; RE007 growth inh: inconclusive; Tb PYK inh: -11%

What do the screens show for `C/C(N)=C(/C#N)C(=O)COC(=O)c1cc(C)n(-c2ccc(F)cc2)c1C`?
Giardia FBPA inh: 2%; LmPK inhibitor: 2%; CHX counter: 72*; Shiga inhibitor: 96*; RE007 growth inh: 1%; Tb PYK inh: -2%

How did CN1CCC(O)(c2ccc(F)cc2)C(C(=O)c2ccc(F)cc2)C1 (stereo not drawn) do in these assays?
Tb PYK inh: 1%

How did Cc1cccc(NC(=O)c2cc3cc([N+](=O)[O-])ccc3s2)n1 do in these assays?
Giardia FBPA inh: 5%; LmPK inhibitor: 1%; CHX counter: 19*; Shiga inhibitor: 56; RE007 growth inh: -6%; Tb PYK inh: -1%

How did CCCc1ccc(C(=O)NNc2ccccc2F)cc1 do in these assays?
Giardia FBPA inh: 1%; LmPK inhibitor: -1%; CHX counter: 20*; Shiga inhibitor: 77*; RE007 growth inh: 30%; Tb PYK inh: -1%

Results for CN1CCN(C(=O)/C=C/c2c(F)cccc2Cl)CC1 ?
Giardia FBPA inh: 3%; LmPK inhibitor: -10%; CHX counter: 19*; Shiga inhibitor: 11; RE007 growth inh: -5%; Tb PYK inh: -4%

What do the screens show for `CC(=O)Nc1ccc(NC(=O)c2cccc(-c3cc4ccccc4oc3=O)c2)cc1`?
Giardia FBPA inh: 4%; LmPK inhibitor: -3%; CHX counter: 31*; Shiga inhibitor: 49; RE007 growth inh: 0%; Tb PYK inh: -8%

How did O=C(CCCN1C(=O)c2ccccc2C1=O)N1CCC(c2ccccc2)C1 (stereo not drawn) do in these assays?
Giardia FBPA inh: 1%; LmPK inhibitor: 3%; CHX counter: -2; Shiga inhibitor: -22; RE007 growth inh: 1%[3.69 µM]

How did COc1ccccc1OCC(=O)N/N=C/C=C/c1ccc([N+](=O)[O-])o1 do in these assays?
Giardia FBPA inh: -2%; LmPK inhibitor: -1%; CHX counter: 19*; Shiga inhibitor: 13; RE007 growth inh: -10%; Tb PYK inh: -4%

What do the screens show for `Cc1cccc(COc2ccc(S(=O)(=O)N3CCOCC3)cc2[N+](=O)[O-])c1`?
RE007 growth inh: -5%; Tb PYK inh: 2%

How did COC(=O)c1ccc2nc(-c3cccc(N)c3)cn2c1 do in these assays?
Giardia FBPA inh: -10%; LmPK inhibitor: 25µM*; CHX counter: -3; Shiga inhibitor: 10; RE007 growth inh: -14%; Tb PYK inh: -15%

How did COCCCNc1nccn2ccnc12 do in these assays?
RE007 growth inh: 2%; Tb PYK inh: -1%

Results for CC(O)c1nc2ccccc2n1Cc1nnc(-c2ccc(Cl)cc2)o1 (stereo not drawn) ?
Giardia FBPA inh: 2%; LmPK inhibitor: -1%; CHX counter: 21*; Shiga inhibitor: 28; RE007 growth inh: 4%; Tb PYK inh: 4%

How did N#Cc1ccc(C(=O)Nc2ccc([N+](=O)[O-])cc2)c(F)c1 do in these assays?
Giardia FBPA inh: 0%; LmPK inhibitor: 5%; CHX counter: 8; Shiga inhibitor: 52*; RE007 growth inh: 3%; Tb PYK inh: 2%

Results for CCOc1cc(CN2CCC(n3nccc3NC(=O)C3CC3)CC2)ccc1O ?
Giardia FBPA inh: 0%; LmPK inhibitor: -5%; CHX counter: 2; Shiga inhibitor: -3; RE007 growth inh: 2%; Tb PYK inh: 8%

Results for COC(=O)c1ccc(Nc2ncnc3c2cnn3-c2ccccc2)cc1 ?
Tb PYK inh: 0%

What do the screens show for `O=C(OCC#CCSc1nnc(-c2cccc3ccccc23)o1)c1ccco1`?
LmPK inhibitor: -1%; CHX counter: 13; Shiga inhibitor: 6; RE007 growth inh: -6%; Tb PYK inh: 2%

How did NC(=S)N/N=C/c1ccc2cccc(OCc3ccccc3)c2n1 do in these assays?
Giardia FBPA inh: -8%; LmPK inhibitor: 0%; CHX counter: 5; Shiga inhibitor: -25; RE007 growth inh: 1%; Tb PYK inh: -11%

How did COc1ccc(O)c(C(=O)c2cc(C#N)c(=O)n(-c3c(C)n(C)n(-c4ccccc4)c3=O)c2)c1 do in these assays?
Giardia FBPA inh: -16%; LmPK inhibitor: -3%; CHX counter: 22*; Shiga inhibitor: -6; RE007 growth inh: 12%; Tb PYK inh: -5%
